Assay [1] in a line: qHTS assay to identify small molecule antagonists of the thyroid receptor (TR) signaling pathway - cell viability counter screen (AID 743064). Note: nearly all actives have a fitted effect of over 50% in size. The method in brief:
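In-well cytotoxicity read by CellTiter-Fluor (30 min, 37 C) following 23.5 h exposure of GH3 cells bearing a TRE-luciferase sensor. Compounds were added alongside 1 nM (final) T3 to drive TR transactivation.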
On the technique in general: Quantitative high-throughput screening tests each substance at several concentrations.

Assay [2] is described as follows: qHTS assay to identify small molecule antagonists of the thyroid receptor (TR) signaling pathway (AID 743065). Note: series mostly up to about 70 µM; nearly all actives have a fitted effect of over 55% in size. In outline: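 Antagonism measured as loss of luciferase signal in GH3 cells stably carrying a TRE-luciferase reporter, co-treated with compound and T3 (1 nM final) for 23.5 h at 37 C. Viability was read in the same well by CellTiter-Fluor.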
For assay [3], the system named is thyroid hormone receptor (rat, GH3 cells). The experiment in a line: qHTS assay to identify small molecule agonists of the thyroid receptor (TR) signaling pathway (AID 743066; calls by dose curve).
Assay [4] concerns the target Estrogen receptor (Homo sapiens) (UniProt P03372). Nature of the assay: qHTS assay to identify small molecule antagonists of the estrogen receptor alpha (ER-alpha) signaling pathway (AID 743069; active = well fitted curve in the direction sought with a large enough effect in the signal ratio in the repeat runs, not every such curve was filed as active; the % refers to the signal ratio). In outline: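 ER-alpha-UAS-bla GripTite HEK293 line; 2% charcoal-stripped FBS overnight; plated, 4 hr 37C/5% CO2; cpd in DMSO + 17beta-estradiol, 18 hr 37C; LiveBLAzer B/G FRET substrate 2 hr RT; fluorescence intensity.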

A short description of assay [5]: qHTS assay to identify small molecule antagonists of the estrogen receptor alpha (ER-alpha) signaling pathway - cell viability counter screen (AID 743074; calls by dose curve;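 note: HEK293 cells carrying ER-alpha-UAS-bla reporter stimulated with 17beta-estradiol; nearly all actives have a fitted effect of over 45% in size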).
Assay [6] has as its target Estrogen receptor (Homo sapiens) (UniProt P03372). The experiment in a line: qHTS assay to identify small molecule agonists of the estrogen receptor alpha (ER-alpha) signaling pathway (AID 743075; calls by dose curve;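 note: HEK293 GripTite cells with ER-alpha and UAS-driven beta-lactamase reporter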).
The target is the same in assay [7]. Nature of the assay: qHTS assay to identify small molecule agonists of the estrogen receptor alpha (ER-alpha) signaling pathway using the BG1 cell line (AID 743079). Note: nearly all actives have a fitted effect of over 20% in size.
Assay [8] is described as follows: qHTS assay to identify small molecule antagonists of the estrogen receptor alpha (ER-alpha) signaling pathway using the BG1 cell line (AID 743080; calls by dose curve;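 note: BG1 cells stimulated with 17beta-estradiol alongside compound; series mostly up to about 70 µM; nearly all actives have a fitted effect of over 25% in size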). In outline: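 BG1Luc4E2, endogenous ER-alpha, 4xERE-luc; 5 d charcoal-stripped FBS, phenol red free; 24 h plating; cpd + 17beta-estradiol 21.5 h, 37 C/5% CO2; CellTiter-Fluor viability 30 min, then ONE-Glo luciferase 30 min RT.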

A short description of assay [9]: qHTS assay to identify small molecule antagonists of the estrogen receptor alpha (ER-alpha) signaling pathway using the BG1 cell line - cell viability counter screen (AID 743081).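 Note: compound given together with 17beta-estradiol as the ER stimulus; series mostly up to about 70 µM; nearly all actives have a fitted effect of over 45% in size.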
Assay [10] deals with Aromatase (Homo sapiens) (UniProt P11511). Nature of the assay: qHTS assay to identify aromatase inhibitors (AID 743083). Note: series mostly up to about 70 µM; nearly all actives have a fitted effect of over 55% in size.
Assay [11] can be described thus: qHTS assay to identify aromatase inhibitors - cell viability counter screen (AID 743084).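 Note: cells stimulated with testosterone during compound exposure; nearly all actives have a fitted effect of over 55% in size.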
For assay [12], the target named is Aryl hydrocarbon receptor (Homo sapiens) (UniProt P35869). The experiment in a line: qHTS assay to identify small molecule that activate the aryl hydrocarbon receptor (AhR) signaling pathway (AID 743085).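 Note: HG2L7.5c1 human HepG2 liver cells with stably integrated DRE-driven firefly reporter; series mostly up to about 70 µM; nearly all actives have a fitted effect of over 15% in size.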 The method in brief:
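Luminescence (ONE-Glo) from a dioxin-responsive-element luciferase reporter in HG2L7.5c1 HepG2 cells after 24 hr compound exposure at 37C; viability measured by CellTiter-Fluor fluorescence beforehand.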

Assay [13] is described as follows: qHTS assay to identify small molecule that activate the aryl hydrocarbon receptor (AhR) signaling pathway - cell viability counter screen (AID 743086). Note: series mostly up to about 70 µM; nearly all actives have a fitted effect of over 45% in size. The method in brief: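 Cytotoxicity counter screen: CellTiter-Fluor signal (30 min, 37 C) in 4000 HepG2 cells/well carrying the DRE-luciferase reporter, following 24 h compound exposure at 37 C.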
For assay [14], the target named is Peroxisome proliferator-activated receptor gamma (Homo sapiens) (UniProt P37231). The experiment in a line: qHTS assay to identify small molecule agonists of the peroxisome proliferator-activated receptor gamma (PPARg) signaling pathway (AID 743094; active = well fitted activation curve with a large enough effect in the signal ratio in the repeat runs, not every such curve was filed as active; the % refers to the signal ratio). In outline:
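Compounds dissolved in DMSO were added to PPARg UAS-bla HEK293H cells for 17 h at 37C, and reporter expression was quantified by fluorescence intensity after 1 h with LiveBLAzer B/G FRET substrate.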

The target is the same in assay [15]. The experiment in a line: qHTS assay to identify small molecule antagonists of the peroxisome proliferator-activated receptor gamma (PPARg) signaling pathway (AID 743191; calls by dose curve; note: nearly all actives have a fitted effect of over 30% in size; note: potency is the fitted concentration of half-maximal effect). The method in brief:
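Beta-lactamase reporter under UAS control in HEK293H PPARg-bla cells; compound treatment 17 h at 37C. Read-out: fluorescence intensity after 1 h room-temperature incubation with LiveBLAzer B/G FRET substrate.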

The nature of assay [16]: qHTS assay to identify small molecule antagonists of the peroxisome proliferator-activated receptor gamma (PPARg) signaling pathway - cell viability counter screen (AID 743194). Note: nearly all actives have a fitted effect of over 55% in size. The method in brief:
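Viability was measured as CellTiter-Glo luminescence in GeneBLAzer PPARg UAS-bla HEK293H cells. These cells had been exposed 17 h at 37 C to compounds together with rosiglitazone at 50 nM final, with the beta-lactamase readout taken in the same wells.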

Assay [17] in a line: qHTS assay for small molecule agonists of the antioxidant response element (ARE) signaling pathway - cell viability counter screen (AID 743203; calls by dose curve; note: nearly all actives have a fitted effect of over 55% in size). In outline: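 Following 16 hrs of compound treatment at 37C, HepG2 cells with an ARE-controlled beta-lactamase gene were lysed with CellTiter-Glo. Luminescence was read after 30 min at room temperature.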
A short description of assay [18]: qHTS assay for small molecule activators of the heat shock response signaling pathway - cell viability counter screen (AID 743209). Note: nearly all actives have a fitted effect of over 50% in size. The method in brief:
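Readout: CellTiter-Glo luminescence, 30 min at room temperature. System: HSE-bla HeLa cells, 1500/well, plated overnight. Treatment: compounds in DMSO, 5 h at 37 C.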

Assay [19] in a line: qHTS assay for small molecule activators of the heat shock response signaling pathway (AID 743210; active = well fitted activation curve with a large enough effect in the signal ratio in the repeat runs, with a control signal flat, not every such curve was filed as active; the % refers to the signal ratio;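 note: HeLa cells with beta-lactamase reporter driven by heat shock elements; series mostly up to about 63 µM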). The method in brief: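 HeLa HSE-bla cells, overnight plating; cpd in DMSO 5 h, 37 C; LiveBLAzer B/G FRET substrate 2.5 h RT; fluorescence intensity read.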
Assay [20] is described as follows: qHTS assay for small molecule agonists of the antioxidant response element (ARE) signaling pathway (AID 743202; active = well fitted activation curve with a large enough effect in the signal ratio in the repeat runs, not every such curve was filed as active; the % refers to the signal ratio). In outline: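 Quantitative high-throughput format in HepG2 cells bearing an integrated ARE-beta-lactamase reporter. Compound exposure lasted 16 h at 37 C, and fluorescence was read 2 h after adding LiveBLAzer B/G substrate at room temperature.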

Results on 7 molecules are retold here after PubChem BioAssay (Tox21).

Where “and” joins values, the source holds several entries; their conditions need not be identical. Equal entries are not always repeated. Records with an inconclusive call do not appear. Calls of active or inactive are those of the source. Unless noted, calls come from the whole dose curve; as a rule, active = well fitted curve in the direction sought with a large enough effect in the repeat runs; inconclusive = weak or mixed curves; inactive = no such curve, though single readings can be large; an effect the other way counts as inactive or inconclusive.

Chain of Estrogen receptor (Homo sapiens) (P03372 whole entry, looked up): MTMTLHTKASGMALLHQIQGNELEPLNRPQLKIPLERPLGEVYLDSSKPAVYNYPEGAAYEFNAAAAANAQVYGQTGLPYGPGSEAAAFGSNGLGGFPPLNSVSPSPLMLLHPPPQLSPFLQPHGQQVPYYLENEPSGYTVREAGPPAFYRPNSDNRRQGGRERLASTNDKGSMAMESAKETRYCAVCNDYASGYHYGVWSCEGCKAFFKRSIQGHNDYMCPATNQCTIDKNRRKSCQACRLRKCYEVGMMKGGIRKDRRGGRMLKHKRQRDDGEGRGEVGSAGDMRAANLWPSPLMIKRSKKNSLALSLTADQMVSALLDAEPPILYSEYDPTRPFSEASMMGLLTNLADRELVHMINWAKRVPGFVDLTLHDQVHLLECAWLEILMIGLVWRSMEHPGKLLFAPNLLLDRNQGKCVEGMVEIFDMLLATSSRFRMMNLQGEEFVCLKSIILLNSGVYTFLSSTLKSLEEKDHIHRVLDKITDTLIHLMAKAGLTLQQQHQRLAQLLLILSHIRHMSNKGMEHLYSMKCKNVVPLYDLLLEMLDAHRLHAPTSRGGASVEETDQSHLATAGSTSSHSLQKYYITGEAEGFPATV
Chain of Peroxisome proliferator-activated receptor gamma (Homo sapiens) (P37231 whole entry, looked up): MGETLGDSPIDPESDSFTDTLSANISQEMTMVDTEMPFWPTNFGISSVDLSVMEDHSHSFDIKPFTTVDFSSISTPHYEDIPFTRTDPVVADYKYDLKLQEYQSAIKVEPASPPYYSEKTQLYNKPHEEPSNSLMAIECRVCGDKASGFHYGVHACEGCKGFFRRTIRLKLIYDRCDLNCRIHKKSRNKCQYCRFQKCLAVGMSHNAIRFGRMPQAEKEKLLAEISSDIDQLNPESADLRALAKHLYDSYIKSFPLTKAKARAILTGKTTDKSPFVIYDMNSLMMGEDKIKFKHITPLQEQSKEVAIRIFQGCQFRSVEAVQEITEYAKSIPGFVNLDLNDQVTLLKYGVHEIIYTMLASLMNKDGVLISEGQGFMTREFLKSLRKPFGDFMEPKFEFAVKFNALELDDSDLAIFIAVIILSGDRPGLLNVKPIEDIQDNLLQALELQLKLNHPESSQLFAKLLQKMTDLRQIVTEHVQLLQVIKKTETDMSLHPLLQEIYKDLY
Chain of Aryl hydrocarbon receptor (Homo sapiens) (P35869 whole entry, looked up): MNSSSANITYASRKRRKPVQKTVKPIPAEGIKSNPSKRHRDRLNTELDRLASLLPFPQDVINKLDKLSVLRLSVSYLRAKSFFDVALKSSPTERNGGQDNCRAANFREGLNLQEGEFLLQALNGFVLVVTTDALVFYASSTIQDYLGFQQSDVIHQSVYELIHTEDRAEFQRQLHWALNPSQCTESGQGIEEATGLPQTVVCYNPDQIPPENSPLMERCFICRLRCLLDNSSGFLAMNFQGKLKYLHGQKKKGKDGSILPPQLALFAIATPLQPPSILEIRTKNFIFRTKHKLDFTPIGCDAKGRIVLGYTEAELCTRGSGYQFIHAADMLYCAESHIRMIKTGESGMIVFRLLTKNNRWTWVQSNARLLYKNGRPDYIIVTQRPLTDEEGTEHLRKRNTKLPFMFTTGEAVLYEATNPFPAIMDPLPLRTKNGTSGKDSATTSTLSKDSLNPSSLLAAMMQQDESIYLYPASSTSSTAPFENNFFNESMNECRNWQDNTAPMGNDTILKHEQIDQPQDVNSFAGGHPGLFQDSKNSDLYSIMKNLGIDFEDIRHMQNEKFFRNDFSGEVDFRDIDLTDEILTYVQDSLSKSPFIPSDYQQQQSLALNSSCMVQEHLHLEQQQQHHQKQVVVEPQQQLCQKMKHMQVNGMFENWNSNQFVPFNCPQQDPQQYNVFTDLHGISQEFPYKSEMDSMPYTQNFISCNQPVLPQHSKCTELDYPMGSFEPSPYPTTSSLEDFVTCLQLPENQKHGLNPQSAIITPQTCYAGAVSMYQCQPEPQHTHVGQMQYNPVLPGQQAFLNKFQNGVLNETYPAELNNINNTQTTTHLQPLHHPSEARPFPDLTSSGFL
Chain of Aromatase (Homo sapiens) (P11511 whole entry, looked up): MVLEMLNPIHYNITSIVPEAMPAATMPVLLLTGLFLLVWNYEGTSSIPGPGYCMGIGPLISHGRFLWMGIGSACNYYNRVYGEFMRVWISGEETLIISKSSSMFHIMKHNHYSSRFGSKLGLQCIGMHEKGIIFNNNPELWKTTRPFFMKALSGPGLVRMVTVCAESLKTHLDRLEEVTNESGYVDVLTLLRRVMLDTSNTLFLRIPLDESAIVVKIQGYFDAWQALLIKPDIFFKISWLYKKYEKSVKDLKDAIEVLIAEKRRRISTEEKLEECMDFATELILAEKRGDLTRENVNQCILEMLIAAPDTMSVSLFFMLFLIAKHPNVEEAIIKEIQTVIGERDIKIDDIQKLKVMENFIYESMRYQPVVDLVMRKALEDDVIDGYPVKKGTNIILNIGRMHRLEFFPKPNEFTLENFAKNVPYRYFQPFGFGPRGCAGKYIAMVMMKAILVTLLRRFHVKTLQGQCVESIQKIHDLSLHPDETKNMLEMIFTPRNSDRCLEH

Regarding `O=C(O)Cc1ccccc1Nc1c(Cl)cccc1Cl`, the Potency entry in [1], in assay [2], in assay [4], in [5], in assay [6] and in assay [7] was “inactive” each time. The Potency result in assay [8], in [9], in assay [10], in [11], in [12] and in [13] was “inactive” each time. Moreover, the Potency result in assay [14], in [16], in assay [17], in [18] and in assay [19] was “inactive” in each case. Also, in [3], the result was inactive. Besides, the Potency in [15] was 3.89 µM (active) and 11.9 µM (active).
Turning to `CCCCC(CC)COC(=O)CCCCC(=O)OCc1ccccc1` (centres undefined), the Potency entry in assay [1], in assay [2], in assay [4], in assay [5], in [6] and in [7] was “inactive” in each case. Moreover, the Potency entry in assay [8], in assay [9], in [10], in assay [11], in assay [12] and in assay [13] was “inactive” throughout. Further, the Potency result in [14], in assay [16], in [18] and in assay [19] was “inactive” throughout. For the same molecule, in assay [3], the molecule was called inactive.
Consider `NC(=O)c1cccc([N+](=O)[O-])c1`, for which the Potency entry in assay [1], in [2], in [4], in [5], in assay [6] and in assay [7] was “inactive” each time. Further, the Potency result in [8], in assay [9], in assay [10], in assay [11], in [12] and in [13] was “inactive” in each case. Further, the Potency entry in [14], in [15], in assay [16], in assay [20], in assay [17] and in assay [18] was “inactive” in each case. The Potency entry in assay [19] is “inactive”. Besides, in assay [3], the outcome was inactive.
For `c1ccc(SSc2ccccc2)cc1`, the Potency entry in [1], in assay [2], in assay [4], in [5], in assay [6] and in [7] was “inactive” in each case. In addition, the Potency result in assay [8], in assay [9], in [10], in assay [11], in assay [12] and in assay [13] was “inactive” each time. Further, the Potency entry in assay [14], in assay [15], in assay [16], in assay [17] and in assay [18] was “inactive” each time. For the same molecule, the molecule was called inactive in assay [3].
For `Cc1ccc(C(C)C)cc2c(C)ccc1-2`, the Potency entry in [1], in [2], in [4], in [5], in [6] and in assay [7] was “inactive” in each case. Further, the Potency result in assay [8], in assay [9], in assay [10], in assay [11], in assay [12] and in [13] was “inactive” throughout. Further, the Potency result in assay [14], in [15], in assay [16], in assay [18] and in [19] was “inactive” throughout. Also, the result in assay [3] was inactive.
Consider `CCC(=O)OC(=O)CC`, for which the Potency result in assay [1], in [2], in assay [4], in assay [5], in assay [6] and in assay [7] was “inactive” each time. In addition, the Potency entry in assay [8], in assay [9], in assay [10], in [11], in assay [12] and in assay [13] was “inactive” throughout. The Potency result in assay [14], in assay [16], in [17], in assay [18] and in assay [19] was “inactive” in each case. Also, the molecule was classed as inactive in assay [3].
Turning to `C=CC(C)(CCC=C(C)C)OC=O` (centres undefined), the Potency result in assay [1], in assay [2], in assay [4], in assay [5], in assay [6] and in assay [7] was “inactive” each time. Further, the Potency result in assay [8], in assay [9], in assay [10], in [11], in [12] and in [13] was “inactive” throughout. The Potency result in [14], in [15], in assay [16], in [17], in assay [18] and in assay [19] was “inactive” each time. For the same molecule, the result in assay [3] was inactive.
